Assay results taken from article PMC10812921, “Transcriptional Coactivator BOB1 (OBF1, OCA-B) Modulates the Specificity of DNA Recognition by the POU-Domain Factors OCT1 and OCT2 in a Monomeric Configuration”.

How the values were obtained:
[1] = biological target: POU1 (OCT1 POU domain) (human, UniProt P14859 260-458); assay: EMSA-SELEX-seq; no BOB1; 20 mM Tris-HCl pH 7.6, 140 mM NaCl, 10% glycerol, 0.5 mM EDTA, 0.05% Triton X-100, 0.1 mg/mL BSA, 0.1 mg/mL poly(dI-dC), 5 mM DTT, room temperature, 20 min; high values mean tight binding; conditions: protein: recombinant; dsDNA, one strand shown
Method in brief: (§1)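 After expression in E. coli BL21, tagged POU-domain proteins were purified under denaturing conditions and then renatured. Each binding reaction held 30 ng protein and 300 ng of a PCR-amplified double-stranded random 35-nt library in 20 μL Tris–HCl pH 7.6 binding buffer, with or without 28 ng coactivator protein, for 20 min at RT. Bands holding complexes were cut from native 6% PAGE, eluted and PCR-amplified across four rounds, and the output was Illumina-sequenced. The value given for binding preference is the share, in percent, of sequenced 8-mers fitting a motif pattern.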

[2] = biological target: T1, POU2 (OCT2 POU domain) (human, UniProt P09086 175-386); assay: as above; conditions: protein: recombinant; dsDNA, one strand shown
T1 sequence: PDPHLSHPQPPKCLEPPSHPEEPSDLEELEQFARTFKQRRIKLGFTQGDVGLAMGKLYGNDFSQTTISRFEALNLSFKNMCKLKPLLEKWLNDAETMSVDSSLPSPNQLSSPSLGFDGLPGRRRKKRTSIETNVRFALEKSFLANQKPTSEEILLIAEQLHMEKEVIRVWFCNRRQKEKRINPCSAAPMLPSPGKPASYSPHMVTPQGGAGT
Method in brief: as §1

[3] = biological target: POU1 (OCT1 POU domain);BOB1 (OBF1, OCA-B) (human;human, UniProt P14859;Q16633 260-458;1-256, |); assay: EMSA-SELEX-seq; with BOB1 (ternary complex band); 20 mM Tris-HCl pH 7.6, 140 mM NaCl, 10% glycerol, 0.5 mM EDTA, 0.05% Triton X-100, 0.1 mg/mL BSA, 0.1 mg/mL poly(dI-dC), 5 mM DTT, room temperature, 20 min; high values mean tight binding; conditions: protein: recombinant;recombinant; copies: 1;1; dsDNA, one strand shown
Method in brief: as §1

[4] = biological target: T2, POU2 (OCT2 POU domain);BOB1 (OBF1, OCA-B) (human;human, UniProt P09086;Q16633 175-386;1-256, |); assay: as above; conditions: protein: recombinant;recombinant; copies: 1;1; dsDNA, one strand shown
T2 sequence 1: T1 sequence
T2 sequence 2: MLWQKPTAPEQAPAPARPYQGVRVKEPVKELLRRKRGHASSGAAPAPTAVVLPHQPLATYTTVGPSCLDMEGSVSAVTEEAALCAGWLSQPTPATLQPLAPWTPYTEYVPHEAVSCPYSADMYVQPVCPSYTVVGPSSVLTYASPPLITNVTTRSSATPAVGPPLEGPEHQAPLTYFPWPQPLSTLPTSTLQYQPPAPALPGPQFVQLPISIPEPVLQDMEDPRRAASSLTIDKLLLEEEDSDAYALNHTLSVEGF
Method in brief: as §1

POU1 (OCT1 POU domain), sequence (P14859 260-458): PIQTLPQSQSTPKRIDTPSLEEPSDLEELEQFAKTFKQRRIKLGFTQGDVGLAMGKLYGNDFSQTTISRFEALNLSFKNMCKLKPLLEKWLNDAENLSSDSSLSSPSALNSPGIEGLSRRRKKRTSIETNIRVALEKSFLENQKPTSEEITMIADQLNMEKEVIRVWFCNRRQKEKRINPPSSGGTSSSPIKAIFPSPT

| Sequence | binding signal [1] | binding signal [2] | binding signal [3] | binding signal [4] |
| --- | --- | --- | --- | --- |
| AATCTAAT | 0.116 % of ANNNNAAN 8-mers | 0.143 % of ANNNNAAN 8-mers | 0.0972 % of ANNNNAAN 8-mers | 0.0949 % of ANNNNAAN 8-mers |
| AATTAAAA | 0.364 % of ANNNNAAN 8-mers | 0.399 % of ANNNNAAN 8-mers | 0.156 % of ANNNNAAN 8-mers | 0.151 % of ANNNNAAN 8-mers |
| AGTTCAAG | 0.0297 % of ANNNNAAN 8-mers | 0.0276 % of ANNNNAAN 8-mers | 0.0359 % of ANNNNAAN 8-mers | 0.0314 % of ANNNNAAN 8-mers |
| ATAGAAAA | 0.0767 % of ANNNNAAN 8-mers | 0.0771 % of ANNNNAAN 8-mers | 0.0695 % of ANNNNAAN 8-mers | 0.0619 % of ANNNNAAN 8-mers |
| AAACGAAA | 0.0568 % of ANNNNAAN 8-mers | 0.0558 % of ANNNNAAN 8-mers | 0.0644 % of ANNNNAAN 8-mers | 0.052 % of ANNNNAAN 8-mers |
| ACGTCAAA | 0.0271 % of ANNNNAAN 8-mers | 0.0178 % of ANNNNAAN 8-mers | 0.0371 % of ANNNNAAN 8-mers | 0.0173 % of ANNNNAAN 8-mers |
| AAGGTAAT | 0.122 % of ANNNNAAN 8-mers | 0.163 % of ANNNNAAN 8-mers | 0.0925 % of ANNNNAAN 8-mers | 0.128 % of ANNNNAAN 8-mers |
| AAAACAAA | 0.158 % of ANNNNAAN 8-mers | 0.119 % of ANNNNAAN 8-mers | 0.262 % of ANNNNAAN 8-mers | 0.125 % of ANNNNAAN 8-mers |
| AATAGAAT | 0.113 % of ANNNNAAN 8-mers | 0.136 % of ANNNNAAN 8-mers | 0.0921 % of ANNNNAAN 8-mers | 0.121 % of ANNNNAAN 8-mers |
| ACATCAAT | 0.0435 % of ANNNNAAN 8-mers | 0.057 % of ANNNNAAN 8-mers | 0.0367 % of ANNNNAAN 8-mers | 0.0338 % of ANNNNAAN 8-mers |
| AGAAAAAC | 0.04 % of ANNNNAAN 8-mers | 0.0368 % of ANNNNAAN 8-mers | 0.0519 % of ANNNNAAN 8-mers | 0.0396 % of ANNNNAAN 8-mers |
| ACGCCAAT | 0.0137 % of ANNNNAAN 8-mers | 0.0184 % of ANNNNAAN 8-mers | 0.0195 % of ANNNNAAN 8-mers | 0.0256 % of ANNNNAAN 8-mers |
| ATTGAAAC | 0.0431 % of ANNNNAAN 8-mers | 0.0322 % of ANNNNAAN 8-mers | 0.0406 % of ANNNNAAN 8-mers | 0.0396 % of ANNNNAAN 8-mers |
| AAGGAAAC | 0.0385 % of ANNNNAAN 8-mers | 0.0403 % of ANNNNAAN 8-mers | 0.0511 % of ANNNNAAN 8-mers | 0.038 % of ANNNNAAN 8-mers |
| AAGTTAAT | 0.165 % of ANNNNAAN 8-mers | 0.178 % of ANNNNAAN 8-mers | 0.102 % of ANNNNAAN 8-mers | 0.102 % of ANNNNAAN 8-mers |
| ATACTAAT | 0.17 % of ANNNNAAN 8-mers | 0.182 % of ANNNNAAN 8-mers | 0.0745 % of ANNNNAAN 8-mers | 0.11 % of ANNNNAAN 8-mers |
| AACGGAAG | 0.0168 % of ANNNNAAN 8-mers | 0.0259 % of ANNNNAAN 8-mers | 0.0164 % of ANNNNAAN 8-mers | 0.0206 % of ANNNNAAN 8-mers |
| AAATGAAG | 0.17 % of ANNNNAAN 8-mers | 0.188 % of ANNNNAAN 8-mers | 0.186 % of ANNNNAAN 8-mers | 0.2 % of ANNNNAAN 8-mers |
| ATCTTAAT | 0.126 % of ANNNNAAN 8-mers | 0.176 % of ANNNNAAN 8-mers | 0.103 % of ANNNNAAN 8-mers | 0.135 % of ANNNNAAN 8-mers |
| AAAGCAAG | 0.04 % of ANNNNAAN 8-mers | 0.0368 % of ANNNNAAN 8-mers | 0.0457 % of ANNNNAAN 8-mers | 0.0421 % of ANNNNAAN 8-mers |
| AACAAAAC | 0.0587 % of ANNNNAAN 8-mers | 0.0409 % of ANNNNAAN 8-mers | 0.0987 % of ANNNNAAN 8-mers | 0.0636 % of ANNNNAAN 8-mers |
| AAGGCAAA | 0.222 % of ANNNNAAN 8-mers | 0.117 % of ANNNNAAN 8-mers | 0.443 % of ANNNNAAN 8-mers | 0.278 % of ANNNNAAN 8-mers |
| AATCAAAC | 0.0526 % of ANNNNAAN 8-mers | 0.057 % of ANNNNAAN 8-mers | 0.0765 % of ANNNNAAN 8-mers | 0.0405 % of ANNNNAAN 8-mers |
| ATGCAAAT | 5.32 % of ANNNNAAN 8-mers | 5.41 % of ANNNNAAN 8-mers | 8.18 % of ANNNNAAN 8-mers | 12.6 % of ANNNNAAN 8-mers |
| AGGTGAAG | 0.04 % of ANNNNAAN 8-mers | 0.0386 % of ANNNNAAN 8-mers | 0.0339 % of ANNNNAAN 8-mers | 0.0471 % of ANNNNAAN 8-mers |
| ACGTCAAT | 0.0339 % of ANNNNAAN 8-mers | 0.0426 % of ANNNNAAN 8-mers | 0.0269 % of ANNNNAAN 8-mers | 0.0322 % of ANNNNAAN 8-mers |
| AGACAAAC | 0.0313 % of ANNNNAAN 8-mers | 0.0265 % of ANNNNAAN 8-mers | 0.0414 % of ANNNNAAN 8-mers | 0.0322 % of ANNNNAAN 8-mers |
| ATCAAAAA | 0.061 % of ANNNNAAN 8-mers | 0.0702 % of ANNNNAAN 8-mers | 0.0851 % of ANNNNAAN 8-mers | 0.0636 % of ANNNNAAN 8-mers |
